Screening data deposited in PubChem by National Center for Advancing Translational Sciences (NCATS).
HPGD inh = inhibitors of human 15-hydroxyprostaglandin dehydrogenase (HPGD); Potency, µM, inactives show at the top dose activity change, negative = inhibition, usual class: inhibitors; purified HPGD, NADH fluorescence kinetic, PGE2 substrate; P15428; 4.3% of 150,000 active; note: potency is the fitted concentration of half-maximal effect
Target sequence (P15428 whole entry, looked up): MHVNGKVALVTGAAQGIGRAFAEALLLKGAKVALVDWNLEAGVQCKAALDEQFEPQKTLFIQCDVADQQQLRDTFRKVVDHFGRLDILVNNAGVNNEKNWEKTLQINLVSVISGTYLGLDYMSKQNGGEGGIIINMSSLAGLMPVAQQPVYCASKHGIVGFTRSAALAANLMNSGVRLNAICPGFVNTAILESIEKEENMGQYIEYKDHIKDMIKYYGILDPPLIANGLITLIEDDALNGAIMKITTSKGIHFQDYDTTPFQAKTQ
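NADH formation kinetics: reaction with 30 uM PGE2 and 1 mM NAD+ (final), 20 nM enzyme, Tris-HCl pH 8 with Tween 20, after 15 min compound preincubation at room temperature. Fluorescence change, last versus first of five reads.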
PNC inhibitor = perinucleolar compartment assembly inhibition; 3.1% of 140,000 active; AID 2417; activity change (PNC), negative = inhibition, % at 10 µM; PC3M PTB-GFP, PNC prevalence imaging, 16 h; hits give low values;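 active = readout at or below -70, meaning at least 70% loss of cells showing the perinucleolar compartment, a nuclear body marking cancer cells; inconclusive = readout between -30 and a set limit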;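 note: plate controls were DMSO wells for no effect and camptothecin positive control wells for full effect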
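Read-out is percentage of cells bearing a perinucleolar compartment, from automated 20x imaging of fixed, Hoechst-stained PC3M PTB-GFP cells. Cells were seeded 4 h, then exposed 16 h to compound (23 nl of library stock) in duplicate plates.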
IMPase cell inh = IMPase inhibition in cells. CHO-M1 cells, IP1 accumulation, HTRF TR-FRET ratio. 120,000 tested, under 10 active. P97697. inhibition (IP1 accumulation), % at 46.1 µM; active = well fitted curve in the direction sought with a large enough effect in the signal ratio, not every such curve was filed as active; inconclusive = small, poorly fitted or top-dose-only effect, or a change in a side signal; inactive = no such curve, though single readings can be large or run the other way; the % refers to the signal ratio;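 note: cells stimulated with carbachol in lithium chloride buffer; plate controls were DMSO basal wells for no effect and reference inhibitor wells for full effect; higher means more IMPase inhibition seen as more IP1 and lower FRET ratio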
Target sequence (P97697 whole entry, looked up): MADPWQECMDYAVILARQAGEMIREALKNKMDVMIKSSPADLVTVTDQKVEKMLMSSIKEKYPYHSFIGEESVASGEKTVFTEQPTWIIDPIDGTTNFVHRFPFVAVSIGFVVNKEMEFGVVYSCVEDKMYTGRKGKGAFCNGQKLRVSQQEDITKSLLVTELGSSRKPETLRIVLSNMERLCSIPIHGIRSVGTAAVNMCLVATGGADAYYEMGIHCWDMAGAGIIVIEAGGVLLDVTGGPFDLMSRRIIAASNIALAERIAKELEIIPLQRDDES
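CHO-M1 cells (CHO stably expressing M1 receptor), compound up to 46 uM final, stimulated with carbachol (50 uM as added) in buffer with 50mM LiCl, pH 7.4, 30 min at 37C. Cytosolic IP1 read by TR-FRET; AC50 from Hill fits.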
NPSR antagonist = blocks cAMP signaling of the human neuropeptide S receptor. Potency, µM (highest dose often 38.3 µM), inactives show at the highest dose activity change, negative = inhibition, most hits filed as inhibitors. Q6W5P4. 1% of 220,000 active. AID 1461. CHO-NPSR cells, cAMP TR-FRET, antagonist mode; active = well fitted curve in the direction sought with a large enough effect; inconclusive = small, poorly fitted or top-dose-only effect, or another doubt; inactive = no such curve, though single readings can be large; an effect the other way counts as inactive or inconclusive; note: potency is the fitted concentration of half-maximal effect; nearly all actives have a fitted effect of over 50% in size
ALDH1A1 block = blocks purified human ALDH1A1 activity; AID 1030; P00352; Potency, µM (titrated, usually from 75.3 µM), without a hit: at the top dose activity, negative = inhibition, usual class: inhibitors; Purified ALDH1A1, NADH fluorescence, propionaldehyde substrate; 7.3% of 220,000 active;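 note: potency is the fitted concentration of half-maximal effect; plate controls were no enzyme wells and a reference inhibitor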
IMPase Li inh = membrane-permeable IMPase blocker, potentiated with lithium. CHO-M1 cells, IP1 TR-FRET (IP-One), carbachol + lithium. Potency, µM (top dose mostly 59.4 µM), for inactives: at the highest dose activity, negative = IMPase inhibition, actives largely listed as inhibitors. 0.35% of 210,000 active. AID 1457; active = well fitted curve in the direction sought with a large enough effect; inconclusive = small, poorly fitted or top-dose-only effect, or another doubt; inactive = no such curve, though single readings can be large; an effect the other way counts as inactive or inconclusive;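 note: IP1 builds up when IMPase is blocked and the TR-FRET signal falls; potency is the fitted concentration of half-maximal effect; plate controls were basal vehicle for no effect and high inhibitor control for full effect; nearly all actives have a fitted effect of over 50% in size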
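Readout is a homogeneous TR-FRET IP1 immunoassay (Ex 320, Em 665 and 620), where raised cytosolic IP1 lowers signal. Cells were CHO-M1 treated 30 min at 37C with test compounds plus a little lithium; AC50 values came from Hill-equation fitting.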
Active calls of the source: *; ? = inconclusive; . = no result shown; [ ] = another dose, or the depositor's remark. An excerpt weighted towards active compounds, which were near 11% of everything screened. Unless noted, calls come from the whole dose curve; as a rule, active = well fitted inhibition curve with a large enough effect (not every such curve was filed as active); inconclusive = small, poorly fitted or top-dose-only effect, or another doubt; inactive = no such curve, though single readings can be large or run the other way. Unless noted, % is set by controls: 0 for no effect and ±100 for the full control effect.

SMILES	HPGD inh	PNC inhibitor	IMPase cell inh	NPSR antagonist	ALDH1A1 block	IMPase Li inh
C[C@]12C/C(=C/O)C(=O)C[C@@H]1CC[C@@H]1[C@@H]2CC[C@@]2(C)[C@H]1CC[C@]2(C)O	-6%	.	.	.	0.071µM*	-6%
Cc1ccc(O)cc1	-10%	.	.	.	7%	-3%
CSc1ncc(/C=C2/C(=O)NC(=O)N(C3CCCCC3)C2=O)cn1	?	?	6	?	4%	2%[38.3 µM]
CCN1C(=O)/C(=C/c2ccc3c(c2)CCN3CCCCl)C(=O)NC1=S	7.9µM*	-99*	.	-53%	0.2µM*	50%
CCOP(=O)(OCC)C(NC(=O)c1cccc(C)c1)C(Cl)(Cl)Cl (stereo unspecified)	.	.	.	-11%	3%	.
O=C1NC(=O)C(=Cc2ccc(OCCOc3ccc([N+](=O)[O-])cc3)cc2)C(=O)N1	.	.	.	-25%	18µM*	9%
COc1ccc2c(c1)c(CCN1CCOCC1)c(C)n2C(=O)c1cccc(Cl)c1Cl	28µM*	.	.	.	-10%	1%
CC(C)NC(=O)N1CC[C@@]2(CCCNC2)C1	-1%	.	.	.	-12%	18%
Cc1cc(C=O)c(C)n1C(C)C	.	.	.	10%	14µM*	-4%
O=C1CC(N2CCC(n3c(=O)[nH]c4ccccc43)CC2)C(=O)N1c1ccc(F)cc1 (stereo unspecified)	-1%	?	0	-12%[46.1 µM]	-2%	19%[38.3 µM]
COC(=O)COc1cc(Cl)c(Cl)cc1Cl	-8%	.	.	.	5%	-7%
COc1ccc(OCc2n[nH]c(=S)n2Cc2ccco2)cc1	.	.	.	-23%	?	-2%
CCc1cc(=O)[nH]c(SCCCF)n1	.	.	.	22%	6%	-3%
O=C1NC(=O)N(c2ccccc2F)C(=O)/C1=C/c1ccc(Oc2ccc([N+](=O)[O-])cn2)cc1	.	.	.	-58%	?	2%
CN(N=O)c1cc(O)ccc1O	14µM*	.	8	-16%[46.1 µM]	20µM*	8%
CN(C)c1ccc(/C=C2/C(=O)NC(=O)N(CCc3ccc(F)cc3)C2=O)cc1	10µM*	-21	.	-24%	0.63µM*	1%
CC(=O)O[C@]1(c2ccccc2)CCN(C)[C@H]2CCCC[C@@H]21	-6%	29	-1	-9%[46.1 µM]	0%	2%
CN(C)C(=O)Oc1ccc2ccccc2c1Cl	-9%	50	3	-1%[46.1 µM]	8%	9%[38.3 µM]
O=C1NC(=O)N(Cc2ccc(F)cc2)C(=O)/C1=C/c1cccs1	.	.	.	-19%	28µM*	2%
Cc1cccc(C)c1OCc1n[nH]c(=S)n1N	.	.	.	-8%	25µM*	6%
CC(C)CON=O	-1%	.	.	.	32µM*	-7%
CN(C)c1ncc(/C=C2/C(=O)NC(=S)N(C3CCCCC3)C2=O)cn1	.	.	.	10µM*	?	8%
COc1ccc(C(C#N)N2CCOCC2)cc1 (stereo unspecified)	3%	28	?	0%[46.1 µM]	35µM*	2%
O=C(C1CCC(=O)N1C1CCCC1)N1CCC2(CC1)OCCO2 (stereo unspecified)	-12%	-21	8	-13%[46.1 µM]	-7%	-5%[38.3 µM]
O=C(NC(=O)c1c(F)cccc1F)Nc1ccc(Cl)cc1	-11%	.	.	.	-1%	-3%
CN1CCN(c2ccc([N+](=O)[O-])c3no[n+]([O-])c23)CC1	.	.	.	10µM*	.	.
CC(=O)[O-].CC(=O)[O-].O.O.O.[Pb+2]	0%	.	.	.	15µM*	11%
Cc1ccc2c(c1)N(CCC(=O)N1CCC3(CC1)OCCO3)C(=O)C(C)O2 (stereo unspecified)	-10%	-13	-2	-8%[46.1 µM]	?	-8%[38.3 µM]
S=C1Nc2ccccc2Sc2ccccc21	.	.	.	-24%	10µM*	21%
CCOC(=O)C1(CCc2ccccc2)CCN(Cc2cccc3cnccc23)CC1	.	.	.	56%	?	17%
